# Experimental data as given in PubChem BioAssay (NCI).
# Compounds without any hit were thinned out: in the full panel of roughly 83,000, 20% have a hit.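 Each cell line was grown in a 96-well plate and treated with one concentration of compound for 48 hours. Values below 10 were considered active.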 Values without a mark were called inactive. Active and inactive are the calls of the source.
# Columns and labels:
# Assay in all cases: NCI-60 one-dose screen, 48 h (100 = growth as untreated, 0 = no growth, -100 = all killed)
# Conditions in all cases: 10 µM unless noted
# NCI-H23 lung = tested on: NCI-H23 lung
# NCI-H226 lung = tested on: NCI-H226 lung
# NCI-H322M lung = tested on: NCI-H322M lung
# HOP-62 NSCLC = tested on: HOP-62 NSCLC
# NCI-H460 lung = tested on: NCI-H460 lung
# HOP-92 NSCLC = tested on: HOP-92 NSCLC
# NCI-H522 lung = tested on: NCI-H522 lung
# A549/ATCC NSCLC = tested on: A549/ATCC NSCLC
# 786-0 renal = tested on: 786-0 renal
# COLO 205 colon = tested on: COLO 205 colon
# DU-145 prostate = tested on: DU-145 prostate
# K-562 leukemia = tested on: K-562 leukemia
# MALME-3M melanoma = tested on: MALME-3M melanoma
# RXF 393 renal = tested on: RXF 393 renal
# SF-268 CNS = tested on: SF-268 CNS
# SF-295 CNS = tested on: SF-295 CNS
# SF-539 CNS = tested on: SF-539 CNS
# UACC-257 melanoma = tested on: UACC-257 melanoma
# M14 melanoma = tested on: M14 melanoma
# MDA-MB-231 breast = tested on: MDA-MB-231 breast
Compound,growth (NCI-H23 lung),growth (NCI-H226 lung),growth (NCI-H322M lung),growth (HOP-62 NSCLC),growth (NCI-H460 lung),growth (HOP-92 NSCLC),growth (NCI-H522 lung),growth (A549/ATCC NSCLC),growth (786-0 renal),growth (COLO 205 colon),growth (DU-145 prostate),growth (K-562 leukemia),growth (MALME-3M melanoma),growth (RXF 393 renal),growth (SF-268 CNS),growth (SF-295 CNS),growth (SF-539 CNS),growth (UACC-257 melanoma),growth (M14 melanoma),growth (MDA-MB-231 breast)
C=CCc1cc(C)ccc1NC(C(=O)NCC(=O)OC)c1ccccc1 (stereo not drawn),93.7%,95.1%,95.3%,85.5%,116%,103%,96.4%,93%,94.1%,100%,112%,106%,105%,109%,95%,92.9%,94.5%,104%,96.6%,
CCOC(=O)c1sc2ncc(-c3ccc(OC)cc3)n2c1C,85.9%,84.3%,97.3%,91.4%,103%,,74.7%,104%,106%,105%,105%,91.2%,101%,111%,98.1%,96.4%,91.8%,105%,95.3%,92.4%
CCCCCCNC(=O)Oc1ccc(/C(=C(\C)c2ccc(OC)cc2)c2ccc(OCCN3CCCCC3)cc2)cc1,64.6%,95.6%,90.3%,72%,52.7%,,72.7%,61.7%,41.7%,16.3%,79.7%,6.45% (active),34.8%,47.2%,71.8%,33.3%,27.1%,-1.88% (active),-37% (active),73.6%
O=C(CCOCCNC(=O)COc1ccc2c(c1)OCC(c1ccc(F)cc1)C2=O)NCCCC(O)(P(=O)(O)O)P(=O)(O)O (stereo not drawn),98%,106%,102%,105%,108%,,94.9%,103%,103%,112%,108%,105%,113%,121%,98.6%,102%,101%,112%,109%,107%
CCc1ccc(Oc2c(-c3ccc(OCc4ccc(Cl)cc4)cc3O)nn(C)c2C(F)(F)F)cc1,-14.2% (active),6.86% (active),13.6%,-35.2% (active),-20% (active),,-33.5% (active),3.73% (active),-37% (active),-75.2% (active),15%,2.43% (active),-27.6% (active),-43.3% (active),12.6%,-11.1% (active),2.68% (active),-18.3% (active),1% (active),-55.7% (active)
Cc1ccc(C(=O)N/N=C/c2cccc(Oc3ccccc3)c2)cn1,70.7%,66.9%,82.3%,71.6%,33.3%,,31.5%,54.1%,18.3%,65.2%,88.7%,23.8%,64.8%,71.6%,79.1%,41.6%,72.9%,72.4%,50%,65.3%
COc1ccccc1/C=C1\Oc2cc(OCCN3CCC(Cc4ccccc4)CC3)ccc2C1=O,93.9%,96.9%,85.6%,103%,93%,,91.7%,96.2%,80%,38.4%,102%,27.6%,76.8%,69.9%,84.4%,96.6%,93.8%,95.1%,65.9%,90.3%
CNCCCNc1nc2ccccc2c2c(=O)c3cc(F)ccc3sc12,70.1%,81.7%,55.9%,47.9%,-52.9% (active),,24.8%,37.9%,61.5%,-47.8% (active),2.57% (active),-38.7% (active),84.2%,45.6%,51.5%,81.5%,1.04% (active),91.6%,-53.2% (active),-53.7% (active)
CCc1cccc2c1S/C(=C/c1ccc(OC)cc1)C2=O,50.1%,85.7%,86.7%,45.4%,56%,,42.7%,89%,63.6%,105%,49.5%,11.2%,51.7%,40.1%,64.5%,62.9%,8.87% (active),72.6%,28.3%,46.5%
c1cc2nc(-c3cn[nH]c3)c3c(c2cc1-c1cn[nH]c1)C1CCC3C1 (stereo not drawn),53%,39.5%,75%,47.8%,54%,,75.1%,74%,81.5%,90.5%,81.4%,65%,61.4%,15.3%,77%,57.8%,66.7%,83.9%,69.3%,53%
COc1cc2cc(Oc3ccc(NC(=O)Nc4ccc(Cl)c(Cl)c4)cc3)c(C)nc2cc1OCCN1CCOCC1,58.9%,57.7%,105%,105%,,76.8%,67.5%,76.7%,91.5%,104%,99.6%,39.2%,92.2%,84%,94.3%,80.1%,93.6%,74.3%,101%,97.1%
COc1ccc(C(=O)COC(=O)[C@H](C[Se][Se]C[C@H](NC(=O)c2ccc(Br)cc2F)C(=O)OCC(=O)c2ccc(OC)cc2)NC(=O)c2ccc(Br)cc2F)cc1,-50.3% (active),-69.5% (active),0.597% (active),-72.4% (active),,-27.9% (active),-69.5% (active),-3.84% (active),-95.8% (active),-45.6% (active),-70.6% (active),9.64% (active),-45.9% (active),-90.5% (active),-54.3% (active),-31.7% (active),-93.9% (active),-43.8% (active),-73.9% (active),-57.5% (active)
C=C1C(=O)O[C@H]2[C@H]1CC/C(COC(=O)CCC(=O)NCCOCCOCC(=O)Nc1ccc(OC)c(C(N)=O)c1O)=C\CC[C@@]1(C)O[C@@H]21,101%,55.5%,101%,90.3%,,68.6%,26.5%,91.4%,91.8%,63.7%,101%,86.2%,92.7%,67.9%,95.2%,97.3%,88.8%,77.6%,93.3%,95.2%
O=c1c2cc(F)ccc2sc2c(NCCCNCCO)nc3ccccc3c12,66.9%,80.8%,50%,46.5%,,3.78% (active),20.4%,33.9%,51.9%,-56.4% (active),8.53% (active),-44.3% (active),69.5%,44.8%,41.6%,65.3%,-24.1% (active),91.2%,-79% (active),-33.1% (active)
O=C1CCC/C=C\C[C@H]2C=CC(=O)/C2=C/C[C@H](CCc2cccc(C(F)(F)F)c2)O1,-22% (active),-36.2% (active),-44.6% (active),-73.7% (active),,-46.5% (active),-88.7% (active),0.826% (active),-79.2% (active),-84.8% (active),-44.6% (active),0.315% (active),-25.5% (active),-81.9% (active),-39% (active),-22.9% (active),-56.7% (active),-34.7% (active),-30.9% (active),
COc1ccc(C2CC(c3ccc(Nc4ccnc5cc(Cl)ccc45)cc3)=NN2C=O)cc1 (stereo not drawn),76.9%,90.5%,103%,90.7%,,48.3%,67.3%,64.3%,70.5%,89.4%,73.4%,17.4%,62%,76.7%,58%,51.5%,94.6%,93.5%,50.5%,78.8%
